SMILES strings stand for the structures. Activity calls are given as the source filed them. How the source made its calls: active means hit-call score of the fitted dose curve at least 0.9, where 1 is the maximum; inactive means score below 0.9.

Myc proto-oncogene protein (Homo sapiens), sequence (P01106 whole entry, looked up): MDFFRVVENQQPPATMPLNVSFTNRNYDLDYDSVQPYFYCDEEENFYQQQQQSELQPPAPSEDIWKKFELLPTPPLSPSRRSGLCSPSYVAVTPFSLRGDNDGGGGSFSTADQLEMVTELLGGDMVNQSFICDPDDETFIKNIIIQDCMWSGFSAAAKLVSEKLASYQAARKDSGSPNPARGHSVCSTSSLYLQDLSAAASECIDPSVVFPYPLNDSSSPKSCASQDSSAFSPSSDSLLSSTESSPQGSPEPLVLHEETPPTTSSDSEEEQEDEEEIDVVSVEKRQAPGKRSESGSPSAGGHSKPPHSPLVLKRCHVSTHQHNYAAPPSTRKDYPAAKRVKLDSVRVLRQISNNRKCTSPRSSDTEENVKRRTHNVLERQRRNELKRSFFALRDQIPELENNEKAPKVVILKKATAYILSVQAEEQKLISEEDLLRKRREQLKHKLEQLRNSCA

The target in this test is Myc proto-oncogene protein (Homo sapiens) (UniProt P01106). In words: ATG_Myc_CIS: Attagene CIS-FACTORIAL HepG2 Assay for human Myelocytomatosis (Myc) Proto-Oncogene Transcription Factor (AID 2282990). The conditions noted are these: HepG2, Attagene cis-reporter transcription factor activity; actives raise or lower the signal. A digest of the protocol:
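Cells of the HepG2 human liver line bear multiple cis-driven reporter transcription units. Reporter mRNA after 24 h exposure is reverse-transcribed, amplified, labelled and resolved by capillary electrophoresis, with gain- or loss-of-signal fitting relative to DMSO.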
As to `CC(=O)OCc1ccc2c(c1)OCO2`, the compound was classed as inactive.
`CC(C)C[C@H]1C(=O)N2CCC[C@H]2[C@]2(O)O[C@](NC(=O)[C@@H]3C=C4c5cccc6[nH]c(Br)c(c56)C[C@H]4N(C)C3)(C(C)C)C(=O)N12`: the compound was called inactive.
For `CCCCC(CC)COC(=O)/C=C\C(=O)OCC(CC)CCCC` (centres undefined), the compound was classed as inactive.
Then `Cc1cccc(Nc2ccccc2C(=O)O)c1C`, with “inactive”; and `S=C(S)NCCNC(=S)S`, with “inactive”; and `O=c1[nH]nnc2ccccc12`, with “inactive”.
Take `CC(C)=CCO`: the compound was called inactive.
Then `CCCCCCC#CC(=O)OC`, with “inactive”.
On to `CCCCOCCOCCOCCOCCO`, for which the compound was classed as inactive.
`CC(C)[C@H]1CC[C@@H](C)CC1=O`: the call was inactive.
The value for `CNCCCC12CCC(c3ccccc31)c1ccccc12` was “inactive”.
Regarding `CC1(C)[C@H]2CC[C@]1(C)[C@H](O)C2`, the outcome was inactive.
As to `CCCc1c(OCCCOc2ccc(OCC(=O)O)cc2)ccc(C(C)=O)c1O`, the result was inactive.
In the case of `CCCCCCOC(=O)CCCCC`, the outcome was inactive.
For `O=C(O)CCCCCCCCCCC(=O)O`, the compound was classed as inactive.
As for `CC1(C)[C@H](C(=O)OCc2cccc(Oc3ccccc3)c2)[C@@H]1C=C(Cl)Cl`, the call was inactive.
The value for `OCCN1CCNCC1` was “inactive”.
Then `Nc1cc(N)cc(C(=O)O)c1`, with “inactive”; and `CCCCNC(=O)NS(=O)(=O)c1ccc(C)cc1`, with “inactive”.
On to `CC(=O)C=CC1=C(C)CCCC1(C)C`, for which the result was inactive.
The value for `O=C(O)c1cccc([N+](=O)[O-])c1` was “inactive”; that for `CC(=O)C(=O)O` was “inactive”; that for `COc1ccc(OC)c(OC)c1` was “inactive”.
Then `CO[Si](CCCn1c(=O)n(CCC[Si](OC)(OC)OC)c(=O)n(CCC[Si](OC)(OC)OC)c1=O)(OC)OC`, with “inactive”.
